The source of these data is PubChem BioAssay (NCATS).

Values joined by “and” are separate entries in the source; they are usually repeats but may differ in a detail not shown here. Equal values may be shown once. Records with an inconclusive call do not appear. Active and inactive are the calls of the source. Unless noted, calls come from the whole dose curve.

Test [1] concerns the target Estrogen receptor (Homo sapiens) (UniProt P03372). Briefly: qHTS assay for small molecule antagonists of estrogen receptor alpha signaling (AID 588513; active = well fitted curve in the direction sought with a large enough effect in the signal ratio, with a control signal flat, not every such curve was filed as active; the % refers to the signal ratio; note: % is set by controls: 0 for no effect and ±100 for the full control effect). The method in brief: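 Fluorescence from CCF4 substrate after 2 h at room temperature gave reporter activity; cells had been exposed to compound and 0.5nM 17-beta-estradiol for 18 h at 37 C. Hill-equation fitting yielded IC50 and maximal response.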

Test [2] shares this target. Briefly: qHTS assay for small molecule agonists of estrogen receptor alpha signaling (AID 588514).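 Note: 0% = vehicle only and 100% = reference agonist; nearly all actives have a fitted effect of over 70% in size.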 An outline of the steps: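 ER-alpha-UAS-bla GripTite HEK 293 cells in medium with 2% charcoal/dextran-treated FBS were treated with compound titrations at 37 C for 18 hrs; beta-lactamase reporter read by CCF4 fluorescence after 2 hrs at RT.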
(Quantitative high-throughput screening tests each substance at several concentrations.)

The target in test [3] is Peroxisome proliferator-activated receptor gamma (Homo sapiens) (UniProt P37231). Briefly: qHTS assay for small molecule agonists of peroxisome proliferator-activated receptor gamma signaling (AID 588536; active = well fitted curve in the direction sought with a large enough effect in the signal ratio, with a control signal flat, not every such curve was filed as active; the % refers to the signal ratio;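 note: 0% = DMSO basal wells and 100% = rosiglitazone at 2 µM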). The method in brief: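 Ratiometric blue/green fluorescence (405 nm excitation; 460 and 530 nm emission) from CCF4-loaded HEK293 reporter cells serves as signal. Exposure to test compounds lasts 16 h at 37 C in medium containing 1% charcoal/dextran-treated serum.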
Peroxisome proliferator-activated receptor gamma (Homo sapiens), sequence (P37231 whole entry, looked up): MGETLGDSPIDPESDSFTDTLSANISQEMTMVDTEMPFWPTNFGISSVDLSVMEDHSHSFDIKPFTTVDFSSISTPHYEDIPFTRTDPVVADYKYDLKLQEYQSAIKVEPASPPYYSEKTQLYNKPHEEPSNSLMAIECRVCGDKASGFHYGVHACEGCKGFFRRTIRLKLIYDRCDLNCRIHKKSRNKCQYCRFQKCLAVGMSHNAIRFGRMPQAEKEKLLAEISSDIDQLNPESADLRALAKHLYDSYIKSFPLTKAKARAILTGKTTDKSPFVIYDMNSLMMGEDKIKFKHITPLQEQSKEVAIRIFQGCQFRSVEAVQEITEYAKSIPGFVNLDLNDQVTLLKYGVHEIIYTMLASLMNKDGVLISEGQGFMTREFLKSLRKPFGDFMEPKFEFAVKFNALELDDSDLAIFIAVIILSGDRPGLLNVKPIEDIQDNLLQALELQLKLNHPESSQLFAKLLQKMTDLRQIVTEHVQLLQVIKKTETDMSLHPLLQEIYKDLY

For test [4] the target is unchanged. Briefly: qHTS assay for small molecule antagonists of peroxisome proliferator-activated receptor gamma signaling (AID 588537; active = well fitted inhibition curve with a large enough effect in the signal ratio, with a control signal flat, not every such curve was filed as active; the % refers to the signal ratio;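 note: reporter cells co-stimulated with 50 nM rosiglitazone agonist during compound treatment; % of control where 0% means no effect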). The method in brief: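 Step one: plate 3000 HEK293 UAS-bla cells per well in medium with 1% stripped serum and hold 6-6.5 h at 37 C. Step two: add compound and 50 nM agonist for 16 h. Step three: CCF4 loading, fluorescence read.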
The target in test [5] is Vitamin D3 receptor (Homo sapiens) (UniProt P11473). Briefly: qHTS assay for small molecule antagonists of vitamin D receptor signaling (AID 588541).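 Note: receptor activated by calcitriol during compound treatment; series mostly up to about 77 µM; % is set by controls: 0 for no effect and ±100 for the full control effect.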 The method in brief: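 VDR-UAS-bla HEK293T cells in 2% charcoal-stripped FBS were stimulated with 1-alpha,25-dihydroxyvitamin D3 (3 nM final) plus compound for 16 h at 37 C. The beta-lactamase CCF4 readout was normalized to 50 nM agonist and DMSO, and Hill fits gave IC50.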
Vitamin D3 receptor (Homo sapiens), sequence (P11473 whole entry, looked up): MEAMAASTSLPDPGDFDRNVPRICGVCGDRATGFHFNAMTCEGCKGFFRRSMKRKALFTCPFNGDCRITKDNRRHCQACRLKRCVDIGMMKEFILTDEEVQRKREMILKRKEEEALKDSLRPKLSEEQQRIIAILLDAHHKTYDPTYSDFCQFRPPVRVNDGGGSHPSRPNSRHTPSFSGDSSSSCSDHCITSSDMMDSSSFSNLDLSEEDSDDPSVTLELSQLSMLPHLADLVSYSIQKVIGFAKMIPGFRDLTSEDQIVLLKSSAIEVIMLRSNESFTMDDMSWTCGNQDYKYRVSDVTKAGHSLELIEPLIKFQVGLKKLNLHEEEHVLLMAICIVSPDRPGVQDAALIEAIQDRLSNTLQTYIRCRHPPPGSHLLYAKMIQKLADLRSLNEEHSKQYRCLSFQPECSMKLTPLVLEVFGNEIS

For test [6] the target is unchanged. Briefly: qHTS assay for small molecule agonists of vitamin D receptor signaling (AID 588543).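 Note: 0% = DMSO basal and 100% = reference agonist control.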 An outline of the steps: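 Reporter cells (HEK293T, VDR-UAS-bla) were seeded in medium with 2% charcoal-stripped serum and incubated 5 h, then compounds in concentration series were added for 16 h at 37 °C. Stimulation was scaled between DMSO basal and 50 nM 1α,25-dihydroxyvitamin D3.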

Test [7] has as its target Retinoic acid receptor RXR-alpha (Homo sapiens) (UniProt P19793). Kind of test: qHTS assay for small molecule agonists of retinoid X receptor alpha signaling (AID 588544).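 Note: 0% = DMSO basal wells and 100% = reference agonist.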
Test [8] can be described thus: qHTS assay for small molecule antagonists of retinoid X receptor alpha signaling (AID 588546; active = well fitted inhibition curve with a large enough effect in the signal ratio, with a control signal flat, not every such curve was filed as active; the % refers to the signal ratio;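 note: cells stimulated with 9-cis-retinoic acid as agonist; % is set by controls: 0 for no effect and ±100 for the full control effect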). To be noted: HEK293T RXRa-UAS-bla, beta-lactamase ratio, antagonist mode; measured here: W530 green channel, cytotoxicity proxy. An outline of the steps:
(§1)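 Beta-lactamase reporter inhibition, read as CCF4 fluorescence ratio (ex 405, em 460/530 nm) after 2 h at RT. HEK293T UAS-bla cells, 2500/well, were stimulated with 9-cis-RA at 500 or 100 nM final alongside test compound for 18 h at 37 C.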

Test [9] has as its target Retinoic acid receptor RXR-alpha (Homo sapiens) (UniProt P19793). The test is described as above. To be noted: HEK293T RXRa-UAS-bla, beta-lactamase ratio, antagonist mode. An outline of the steps: as §1
Test [10] concerns the target Thyroid hormone receptor beta (Homo sapiens) (UniProt P10828). Briefly: qHTS assay for small molecule antagonists of thyroid hormone receptor beta signaling (AID 588547; active = well fitted inhibition curve with a large enough effect in the signal ratio, with a control signal flat, not every such curve was filed as active; the % refers to the signal ratio;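 note: cells stimulated with 0.4 nM T3 agonist during compound exposure; series mostly up to about 77 µM; % is set by controls: 0 for no effect and ±100 for the full control effect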). Particulars: TR-UAS-bla HEK293, beta-lactamase ratio, antagonist mode, 18 h. An outline of the steps: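 TR-UAS-bla GripTite HEK293 cells in 2% charcoal/dextran FBS medium; compounds 0.59 nM to 92 uM with T3 at 0.4nM final, 18 h at 37 C. Beta-lactamase read by CCF4 fluorescence (460/530 nm); Hill fits gave IC50 and efficacy.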

Test [11] is described as follows: qHTS assay for small molecule activators of the p53 signaling pathway (AID 651743; active = well fitted activation curve with a large enough effect in the signal ratio, not every such curve was filed as active; the % refers to the signal ratio; note: series mostly up to about 92 µM; % of control where 0% means no effect). Particulars: HCT-116 p53RE-bla, beta-lactamase FRET ratio, 16 h; activation: stronger effect = higher value. The method in brief: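 HCT-116 p53RE-bla, 4,000 cells/well; 5 h settle; cpd/DMSO 16 h, 37 C; LiveBLAzer B/G 2 h RT; fluorescence intensity.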
Test [12] in a line: qHTS assay for environmental chemicals that activate the Aryl hydrocarbon Receptor (AhR) signaling pathway (AID 651777; active = well fitted curve in the direction sought with a large enough effect; an effect the other way counts as inactive or inconclusive; note: % of control where 0% means no effect; nearly all actives have a fitted effect of over 15% in size). Particulars: 1A2-DRE human hepatoma cells, luciferase, 24 h; activation: stronger effect = higher value. The method in brief: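 Luminescence (One-Glo, 30 min, room temperature) reports AhR-driven luciferase in stably transfected human hepatoma cells bearing DRE and CYP1A2 promoter. Cells (1,200/well) were treated with compound for 24 hr at 37 C in qHTS format.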

The target of test [13] is Peroxisome proliferator-activated receptor alpha (Homo sapiens) (UniProt Q07869). Briefly: qHTS assay for small molecule agonists of the peroxisome proliferator-activated receptor alpha (PPARalpha) signaling pathway (AID 651778; active = well fitted curve in the direction sought with a large enough effect; an effect the other way counts as inactive or inconclusive; note: % of control where 0% means no effect). To be noted: PathHunter PPARalpha complementation, chemiluminescence, 6 h; max response: stronger effect = higher value. The method in brief:
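Enzyme-fragment complementation assay in which ligand-bound PPARalpha translocates and forms an active enzyme that generates chemiluminescence. Cells were plated overnight, exposed to compound for 6 hr at 37 C, and then given detection reagent for 60 min at room temperature.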

A short description of test [14]: qHTS assay for small molecule agonists of the antioxidant response element (ARE) signaling pathway measured by Nrf2-dependant transcriptional activity (AID 720636; active = well fitted curve in the direction sought with a large enough effect in the repeat runs; an effect the other way counts as inactive or inconclusive; note: % of control where 0% means no effect). The method in brief: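 Nrf2-dependent transcription read as ONE-Glo luciferase signal from ARE-luc HepG2 reporter cells after 16 hr compound treatment at 37 C, 5% CO2, in assay medium with 1% dialyzed FBS.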

The nature of test [15]: qHTS assay for small molecule agonists of the antioxidant response element (ARE) signaling pathway measured by Nrf2-dependant transcriptional activity - cell viability counter screen (AID 720653; active = well fitted curve in the direction sought with a large enough effect in the repeat runs; an effect the other way counts as inactive or inconclusive; note: % is set by controls: 0 for no effect and ±100 for the full control effect). To be noted: ARE-bla HepG2 viability, CellTiter-Glo ATP luminescence, 16 h; max response: stronger effect = lower value. An outline of the steps:
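ARE-bla HepG2 cells treated with compounds for 16 h at 37C; this counter screen measures viability as intracellular ATP by CellTiter-Glo luminescence after 30 min at room temperature.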

Test [16] can be described thus: qHTS assay for cell viability of HEK293 cells (AID 743288; active = well fitted curve in the direction sought with a large enough effect; an effect the other way counts as inactive or inconclusive; note: % is set by controls: 0 for no effect and ±100 for the full control effect; nearly all actives have a fitted effect of over 50% in size). Particulars: ATP luminescence (CellTiter-Glo), 18 h; max response: stronger effect = lower value. An outline of the steps:
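HEK293 parental, 2,000 cells/well; ≥5 h pre-incubation 37 C; pintool compound addition; 18 h, 37 C; CellTiter-Glo 30 min RT; luminescence read.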

Test [17] in a line: qHTS assay for cell viability of the p53RE-bla HCT-116 cell line (AID 743292; active = well fitted curve in the direction sought with a large enough effect; an effect the other way counts as inactive or inconclusive; note: % is set by controls: 0 for no effect and ±100 for the full control effect; nearly all actives have a fitted effect of over 55% in size). The method in brief: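 ATP-based luminescent viability (CellTiter-Glo, 30 min RT) after 16 h compound treatment at 37 C of p53RE-bla HCT-116 cells, seeded at 4,000 cells/well and rested 5 h before dosing.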
Test [18] deals with Nuclear receptor subfamily 1 group I member 2 (Rattus norvegicus) (UniProt Q9R1A7). Briefly: qHTS assay for small molecule activators of the rat pregnane X receptor (rPXR) signaling pathway (AID 651751; call rule not given here; note: 0% is about no effect). To be noted: rPXR reporter cells, luciferase (One-Glo), 24 h.
Nuclear receptor subfamily 1 group I member 2 (Rattus norvegicus), sequence (Q9R1A7 whole entry, looked up): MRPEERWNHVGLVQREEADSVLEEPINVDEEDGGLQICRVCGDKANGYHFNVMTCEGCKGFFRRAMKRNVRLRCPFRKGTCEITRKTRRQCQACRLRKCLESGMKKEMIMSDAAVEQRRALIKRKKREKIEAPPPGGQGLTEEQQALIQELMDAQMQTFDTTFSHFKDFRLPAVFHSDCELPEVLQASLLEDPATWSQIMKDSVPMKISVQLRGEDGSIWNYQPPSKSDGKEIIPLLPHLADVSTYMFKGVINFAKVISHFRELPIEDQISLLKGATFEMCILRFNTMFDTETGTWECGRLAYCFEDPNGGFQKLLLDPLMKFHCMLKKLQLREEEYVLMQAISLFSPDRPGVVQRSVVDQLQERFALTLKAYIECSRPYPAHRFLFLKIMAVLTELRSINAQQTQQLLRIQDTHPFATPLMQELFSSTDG
Test [19] addresses Thyroid hormone receptor beta (Homo sapiens) (UniProt P10828). Kind of test: qHTS assay for small molecule agonists of thyroid hormone receptor beta signaling (AID 588545).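 Note: 0% = DMSO only and 100% = 10 nM T3.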 The method in brief:
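Stimulation of a TR-driven beta-lactamase reporter was quantified in GripTite HEK 293 cells. Compound series ran for 18 hrs; curves were normalized to T3 and DMSO controls and fitted to yield EC50.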

Test [20] deals with Peroxisome proliferator-activated receptor delta (Homo sapiens) (UniProt Q03181). Kind of test: qHTS assay for small molecule agonists of peroxisome proliferator-activated receptor delta signaling (AID 588534).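 Note: 0% = DMSO basal wells and 100% = positive control agonist at 10 µM.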 An outline of the steps:
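Cell-based beta-lactamase reporter assay run in agonist mode: cells seeded and incubated 5 hrs at 37 C, compounds added and incubated 18 hrs at 37 C. CCF4 dye fluorescence read after 2 hrs at RT; EC50 and efficacy from Hill fits.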

Estrogen receptor (Homo sapiens), sequence (P03372 whole entry, looked up): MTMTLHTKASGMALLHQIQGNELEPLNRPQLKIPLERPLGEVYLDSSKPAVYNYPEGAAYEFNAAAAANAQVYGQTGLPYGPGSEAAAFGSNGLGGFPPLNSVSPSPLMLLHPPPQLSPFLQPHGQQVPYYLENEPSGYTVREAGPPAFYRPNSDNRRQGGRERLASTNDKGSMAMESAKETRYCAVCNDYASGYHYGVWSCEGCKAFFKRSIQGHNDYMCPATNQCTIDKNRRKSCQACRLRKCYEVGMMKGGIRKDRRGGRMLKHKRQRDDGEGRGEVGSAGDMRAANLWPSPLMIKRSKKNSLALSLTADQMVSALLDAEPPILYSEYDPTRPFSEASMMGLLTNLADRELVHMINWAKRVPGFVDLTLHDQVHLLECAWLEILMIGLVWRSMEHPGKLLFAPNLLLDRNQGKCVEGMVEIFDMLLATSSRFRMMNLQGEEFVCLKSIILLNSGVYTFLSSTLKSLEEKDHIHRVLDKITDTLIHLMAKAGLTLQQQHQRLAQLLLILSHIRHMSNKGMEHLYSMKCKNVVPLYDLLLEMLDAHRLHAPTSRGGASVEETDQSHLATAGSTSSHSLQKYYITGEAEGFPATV
Peroxisome proliferator-activated receptor alpha (Homo sapiens), sequence (Q07869 whole entry, looked up, the tested form may be a part): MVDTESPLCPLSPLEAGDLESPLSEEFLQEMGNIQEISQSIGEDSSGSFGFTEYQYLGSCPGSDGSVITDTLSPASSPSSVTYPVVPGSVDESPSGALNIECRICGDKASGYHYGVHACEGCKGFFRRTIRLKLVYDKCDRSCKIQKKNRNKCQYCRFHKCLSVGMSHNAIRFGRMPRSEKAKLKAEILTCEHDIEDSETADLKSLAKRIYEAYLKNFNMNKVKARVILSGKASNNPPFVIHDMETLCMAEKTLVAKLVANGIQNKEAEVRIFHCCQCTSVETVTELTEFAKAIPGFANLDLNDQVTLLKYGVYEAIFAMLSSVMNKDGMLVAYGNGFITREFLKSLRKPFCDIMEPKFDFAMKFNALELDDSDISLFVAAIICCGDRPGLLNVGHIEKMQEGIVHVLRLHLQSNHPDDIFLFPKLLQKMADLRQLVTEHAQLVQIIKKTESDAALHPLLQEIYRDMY
Thyroid hormone receptor beta (Homo sapiens), sequence (P10828 whole entry, looked up): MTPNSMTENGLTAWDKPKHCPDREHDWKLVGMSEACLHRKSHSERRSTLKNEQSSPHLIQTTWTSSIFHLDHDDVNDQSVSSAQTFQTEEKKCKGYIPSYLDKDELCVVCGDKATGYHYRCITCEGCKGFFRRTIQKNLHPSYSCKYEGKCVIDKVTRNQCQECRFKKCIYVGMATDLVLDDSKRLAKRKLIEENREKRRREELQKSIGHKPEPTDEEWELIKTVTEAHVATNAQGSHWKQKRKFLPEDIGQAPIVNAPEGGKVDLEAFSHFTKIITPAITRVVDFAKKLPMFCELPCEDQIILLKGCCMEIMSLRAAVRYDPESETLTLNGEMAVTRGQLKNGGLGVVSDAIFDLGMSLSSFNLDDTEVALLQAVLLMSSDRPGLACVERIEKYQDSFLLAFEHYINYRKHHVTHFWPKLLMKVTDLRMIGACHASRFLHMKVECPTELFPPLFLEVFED
Retinoic acid receptor RXR-alpha (Homo sapiens), sequence (P19793 whole entry, looked up): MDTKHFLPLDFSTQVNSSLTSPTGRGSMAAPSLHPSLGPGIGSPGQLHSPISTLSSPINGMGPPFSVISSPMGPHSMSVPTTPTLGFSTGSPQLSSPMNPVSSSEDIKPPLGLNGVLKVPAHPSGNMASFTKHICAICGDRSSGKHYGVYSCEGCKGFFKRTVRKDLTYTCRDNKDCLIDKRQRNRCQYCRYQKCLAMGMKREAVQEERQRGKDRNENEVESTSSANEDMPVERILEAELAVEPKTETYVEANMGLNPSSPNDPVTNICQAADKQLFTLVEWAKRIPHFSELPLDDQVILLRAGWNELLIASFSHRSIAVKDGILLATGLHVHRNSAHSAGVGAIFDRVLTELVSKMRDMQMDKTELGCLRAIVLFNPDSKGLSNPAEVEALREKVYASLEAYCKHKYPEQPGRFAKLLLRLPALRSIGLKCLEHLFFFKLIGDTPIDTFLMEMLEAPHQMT
Peroxisome proliferator-activated receptor delta (Homo sapiens), sequence (Q03181 whole entry, looked up): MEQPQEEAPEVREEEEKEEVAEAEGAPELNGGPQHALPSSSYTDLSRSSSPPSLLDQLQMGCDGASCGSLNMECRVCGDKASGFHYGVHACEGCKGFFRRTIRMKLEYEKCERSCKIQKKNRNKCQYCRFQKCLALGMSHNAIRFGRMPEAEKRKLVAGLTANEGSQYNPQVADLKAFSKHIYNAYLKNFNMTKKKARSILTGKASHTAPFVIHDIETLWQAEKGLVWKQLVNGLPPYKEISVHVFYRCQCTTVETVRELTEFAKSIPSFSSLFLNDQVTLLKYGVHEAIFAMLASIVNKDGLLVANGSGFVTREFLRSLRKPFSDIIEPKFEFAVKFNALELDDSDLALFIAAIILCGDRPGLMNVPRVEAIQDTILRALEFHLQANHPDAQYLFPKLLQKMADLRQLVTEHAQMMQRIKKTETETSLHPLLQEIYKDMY

As for `COc1nc(C)nc(NC(=O)NS(=O)(=O)c2ccccc2CCC(F)(F)F)n1`, the Potency result in test [1], in test [2], in [3], in [4], in test [5] and in test [7] was “inactive” in each case. In addition, the Potency entry in test [14] and in test [17] was “inactive” in each case. Also, in [6], the call was inactive. Further, the max response is -4.25% in test [8]; -8.68% (inactive) in [9]; -1.05% (inactive) in [13]; 3.55% (inactive) in test [15]; 0.421% (inactive) in [16]; 1.14% (inactive) in [18]. Besides, in [10], the activity change % (negative = inhibition) is 9.28% (inactive). Besides, the activation in [11] is 1.94% (inactive); in test [12], 0.656% (inactive).
Turning to `O=S1OC[C@@H]2[C@H](CO1)[C@@]1(Cl)C(Cl)=C(Cl)[C@]2(Cl)C1(Cl)Cl` (some centres not stated), the Potency entry in [1], in [2], in [3], in test [4], in test [5] and in test [7] was “inactive” in each case. In addition, the Potency result in test [19] and in test [14] was “inactive” throughout. Besides, the call in test [6] was inactive. In addition, the max response in test [8] was 9.73% and 12.8%; in test [9], -70.2% (inactive) and -50.2% (inactive); in test [13], -0.211% (inactive) and 0.181% (inactive); in test [15], -3.19% (inactive) and 3.58% (inactive); in test [16] it was -26.6% (inactive) and -23.3% (inactive). The activity change % (negative = inhibition) in [10] was 3.09% (inactive). The activation in test [12] was 0.042% (inactive) and 0.216% (inactive).
`Cc1cc(Cl)ccc1OCC(=O)O`: the Potency entry in test [1], in [2], in test [3], in [4], in [5] and in test [7] was “inactive” each time. Further, the Potency entry in test [19], in test [14] and in [17] was “inactive” throughout. For the same compound, the result in [6] was inactive. Further, the max response was -3.03% and 10.9% in test [8]; 3.77% (inactive) and -0.223% (inactive) in test [9]; 17.3% (inactive) and -19.3% (inactive) in test [15]; -1.6% (inactive) and -6.7% (inactive) in test [18]. Moreover, in test [10], the activity change % (negative = inhibition) is 22.2% (inactive) and -4.04% (inactive). Moreover, the activation in test [11] is -6.22% (inactive) and 0.0507% (inactive); in [12] it was 0.725% (inactive) and -1.61% (inactive).
Take `CC(C)(C)N(NC(=O)c1ccc(Cl)cc1)C(=O)c1ccccc1`: the Potency result in test [1], in [2], in [3], in test [4], in [5] and in test [7] was “inactive” each time. Also, the Potency entry in test [19], in test [14] and in test [17] was “inactive” each time. Besides, the result in [20] was inactive. Further, the max response in [8] was -5.95%; in test [9], 4.87% (inactive); in test [13] it was -3.24% (inactive); in test [15], -5.92% (inactive); in test [16], -8.37% (inactive). For the same compound, the activation in test [12] is 1.26% (inactive).
Turning to `CCOP(=S)(S)OCC`, the Potency entry in [1], in test [2], in test [3], in test [4], in [5] and in test [7] was “inactive” each time. In addition, the Potency entry in [19], in test [14] and in [17] was “inactive” in each case. Moreover, the result in [20] and in test [6] was inactive. For the same compound, the max response is -11.3% in test [8]; -16.6% (inactive) in test [9]; -2.08% (inactive) in test [13]; 2.15% (inactive) in test [15]; -0.594% (inactive) in [16]; 1.97% (inactive) in test [18]. Also, the activity change % (negative = inhibition) in test [10] is 8.37% (inactive). For the same compound, the activation was -1.75% (inactive) in [11] and 0.356% (inactive) in test [12].
